Ba/F3 V617F tox = lowers viability of Ba/F3 cells expressing EpoR and JAK2V617F | inhibition, % at 5.6 µM | ATP luminescence | hit rate 1.1% among 220,000;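 active = inhibition above the campaign mean plus 3 SD over all tested compounds, cut at about 24% in these data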;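 also: cytokine-independent growth of Ba/F3 cells driven by EpoR plus mutant JAK2; 0% = DMSO-treated cells and 100% = JAK inhibitor I control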
BaF3 tox = reduces parental Ba/F3 cell viability, JAK2V617F counter-screen; hit rate 1.1% among 220,000; CellTiter-Glo ATP luminescence; AID 1486; inhibition, % at 5.6 µM;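 active = inhibition above a per-campaign cutoff, the mean inhibition of all tested compounds plus 3 SD, cut at about 27% in these data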;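 also: 0% = DMSO wells and 100% = JAK Inhibitor I control wells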
APP transl inh = APP translation inhibition; inhibition, % at 2 µM; AID 1285; hit rate 0.82% among 190,000; SH-SY5Y APP 5'UTR-luciferase reporter, luminescence;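 active = inhibition above a set limit, derived from the sample mean plus 3 SD, cut at about 45% in these data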
IEC-6 cytotox = kills IEC-6 intestinal cells in KLF5 counter-screen | IEC-6 cytotoxicity, luminescence viability | inhibition, % at 5 µM | hit rate 0.78% among 290,000 | AID 1825; in the data active = inhibition above about 22%;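 also: 0% = plate median of test compound wells and 100% = cytotoxic reference compound wells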
KLF5 inhibitor = inhibitors of KLF5 expression. inhibition, % at 5 µM. hit rate 0.23% among 290,000. DLD-1 KLF5 promoter-luciferase reporter, luminescence;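 active = inhibition above a per-plate limit of that plate's mean compound inhibition plus 3 SD, cut at about 60% in these data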;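 also: 0% = DMSO wells and 100% = LY294002 at 200 µM; higher means less KLF5 promoter-driven luciferase light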
* = called active by the depositor. This is a sample that favours compounds with a hit; in the whole collection about 1.9% have one here.

Results for Cc1ccc2c3c([nH]c2c1C)-c1nonc1CC3 ?
Ba/F3 V617F tox: -4; BaF3 tox: 0; APP transl inh: -48; IEC-6 cytotox: 2; KLF5 inhibitor: -51

Results for CCCCCn1c2c(c(=N)c3ccccc31)CCC2 ?
Ba/F3 V617F tox: 89*; BaF3 tox: 69*; IEC-6 cytotox: 16; KLF5 inhibitor: 38

What do the screens show for `COCCn1c(SCC(=O)/C=C2\N(C)c3ccccc3C2(C)C)nnc1-c1ccncc1`?
Ba/F3 V617F tox: 32*; BaF3 tox: 34*; APP transl inh: 4; IEC-6 cytotox: -1; KLF5 inhibitor: -5

How did CC(=O)/C(=N\Nc1ccccc1)Sc1cccc2cccnc12 do in these assays?
Ba/F3 V617F tox: 1; BaF3 tox: 6; APP transl inh: 12; IEC-6 cytotox: 14; KLF5 inhibitor: -8

What do the screens show for `Cc1ccc(C(=O)c2cc([N+](=O)[O-])ccc2N2CCOCC2)cc1C`?
Ba/F3 V617F tox: 85*; BaF3 tox: 76*; APP transl inh: 93*; IEC-6 cytotox: 6; KLF5 inhibitor: 6

What do the screens show for `O=S(=O)(Nc1cc(Sc2cccc3cccnc23)c(O)c2ccccc12)c1ccc(F)cc1`?
Ba/F3 V617F tox: -3; BaF3 tox: 3; APP transl inh: 78*; IEC-6 cytotox: 51*; KLF5 inhibitor: 2

Results for CCCCCCCCCCn1c2c(c(=N)c3c1CCC3)CCC2 ?
Ba/F3 V617F tox: 99*; BaF3 tox: 96*; APP transl inh: 23; IEC-6 cytotox: 56*; KLF5 inhibitor: 61

Results for Cc1nn(C)c(C)c1/C=C(/C(=O)C(C)(C)C)n1cncn1 ?
Ba/F3 V617F tox: -7; BaF3 tox: -4; IEC-6 cytotox: -4; KLF5 inhibitor: -6

How did Clc1ccc(Cn2c(/C=C/c3ccco3)nc3ccccc32)cc1 do in these assays?
Ba/F3 V617F tox: -2; BaF3 tox: 27*; APP transl inh: -10; IEC-6 cytotox: 4; KLF5 inhibitor: -13

What do the screens show for `Cc1ccc(C#CC[N+](C)(C)CC#Cc2ccccc2)cc1`?
Ba/F3 V617F tox: 85*; BaF3 tox: 68*; APP transl inh: 10; IEC-6 cytotox: 2; KLF5 inhibitor: 0

What do the screens show for `CN1/C(=C/C(=O)CSc2ccccc2C(=O)O)C(C)(C)c2ccccc21`?
Ba/F3 V617F tox: 1; BaF3 tox: 6; IEC-6 cytotox: 5; KLF5 inhibitor: -3

How did Cc1ccc(OCC(=O)NCCN2CCCC2)cc1 do in these assays?
Ba/F3 V617F tox: 2; BaF3 tox: 1; APP transl inh: -5; IEC-6 cytotox: 5; KLF5 inhibitor: 15

Results for O=S(=O)(NCc1ccncc1)c1ccc(S(=O)(=O)NCC2CCCO2)cc1 (centres undefined) ?
Ba/F3 V617F tox: 25*; BaF3 tox: 28*; APP transl inh: 4; IEC-6 cytotox: 1; KLF5 inhibitor: 18

How did CCCCC(=O)Nc1nc2ccc3nc(C)sc3c2s1 do in these assays?
Ba/F3 V617F tox: 7; BaF3 tox: 7; IEC-6 cytotox: -4; KLF5 inhibitor: -31

How did O=[N+]([O-])c1ccc(/C([O-])=C(/C(=S)NCc2ccco2)[n+]2ccccc2)cc1 do in these assays?
Ba/F3 V617F tox: -2; BaF3 tox: 4; APP transl inh: -22; IEC-6 cytotox: -6; KLF5 inhibitor: 5

Results for COc1ccc(-n2c(-c3ccc(Cl)cc3)c[n+]3c2CCCCC3)cc1 ?
Ba/F3 V617F tox: 72*; BaF3 tox: 66*; IEC-6 cytotox: 14; KLF5 inhibitor: -48

Results for Cc1cc(C)c2c(c1)/C(=N\N=c1\sc3ccccc3n1C)C(=O)N2 ?
Ba/F3 V617F tox: 1; BaF3 tox: 39*; IEC-6 cytotox: 1; KLF5 inhibitor: -17

Results for COc1ccc(C(=O)N/C(=C\c2cn(S(=O)(=O)N(C)C)c3ccccc23)C(=O)NCCCN2CCOCC2)cc1 ?
IEC-6 cytotox: -1; KLF5 inhibitor: -29

What do the screens show for `O=C(CC1(O)C(=O)N(CCc2ccccc2)c2ccccc21)c1ccccn1` (centres undefined)?
Ba/F3 V617F tox: 1; BaF3 tox: 6; APP transl inh: -19; IEC-6 cytotox: -3; KLF5 inhibitor: -10

How did O=C(Nc1ccc(Cl)cc1)Nc1ccccc1C(=O)O do in these assays?
Ba/F3 V617F tox: -3; BaF3 tox: 4; APP transl inh: -119; IEC-6 cytotox: -10; KLF5 inhibitor: -183

How did CC(=O)c1cccc(NC(=O)C(C)OC(=O)Cc2n[nH]c(=O)c3ccccc23)c1 (centres undefined) do in these assays?
IEC-6 cytotox: -4; KLF5 inhibitor: -29

Results for CCOc1ccc(N=c2cc(-c3ccc(OC)cc3)oc3ccccc23)cc1 ?
Ba/F3 V617F tox: 5; BaF3 tox: 71*; APP transl inh: 4; IEC-6 cytotox: 1; KLF5 inhibitor: -28

What do the screens show for `Cc1cc(C)c2c(=O)[nH]c(SCC(=O)N3CCCCC3)nc2n1`?
Ba/F3 V617F tox: 37*; BaF3 tox: 37*; APP transl inh: 25; IEC-6 cytotox: 5; KLF5 inhibitor: 7

What do the screens show for `CCOc1cc(S(=O)(=O)N2CCCC2)c(C)cc1C`?
Ba/F3 V617F tox: 6; BaF3 tox: 0; APP transl inh: 7; IEC-6 cytotox: 10; KLF5 inhibitor: -10

Results for CC(C(=O)Nc1cccc(S(=O)(=O)N2CCOCC2)c1)N1CCN(C/C=C/c2ccccc2)CC1 (centres undefined) ?
Ba/F3 V617F tox: 28*; BaF3 tox: 30*; APP transl inh: -2; IEC-6 cytotox: -7; KLF5 inhibitor: -15

How did N#Cc1c(-c2ccccc2)nc(-c2ccncc2)[nH]c1=O do in these assays?
Ba/F3 V617F tox: -1; BaF3 tox: 7; APP transl inh: 69*; IEC-6 cytotox: 0; KLF5 inhibitor: -16

What do the screens show for `CCS(=O)(=O)N1CCCC(c2nc(-c3cccc(OC)c3)no2)C1` (centres undefined)?
Ba/F3 V617F tox: -3; BaF3 tox: 96*; APP transl inh: -25; IEC-6 cytotox: 5; KLF5 inhibitor: -33

How did Cc1cccn2c(=O)c3cc(C(=O)NCc4ccco4)c(=N)n(CCc4ccccc4)c3nc12 do in these assays?
Ba/F3 V617F tox: 1; BaF3 tox: -4; IEC-6 cytotox: -12; KLF5 inhibitor: -16

Results for CC1=CC(C)(C)Nc2ccc(OC(=O)CN3C(=O)CCC3=O)cc21 ?
Ba/F3 V617F tox: 4; BaF3 tox: 4; APP transl inh: 26; IEC-6 cytotox: 4; KLF5 inhibitor: -10

How did O=C(O)c1ccc(-c2ccc(/C=C3\NC(=O)N(Cc4ccc(Cl)cc4)C3=O)o2)cc1Cl do in these assays?
Ba/F3 V617F tox: 1; BaF3 tox: 2; APP transl inh: 4; IEC-6 cytotox: -3; KLF5 inhibitor: 19

How did CC(=O)C1=C(C)NC(SCC(N)=O)=C(C#N)C1CC(C)C (centres undefined) do in these assays?
Ba/F3 V617F tox: -2; BaF3 tox: 0; APP transl inh: -33; IEC-6 cytotox: 3; KLF5 inhibitor: -9

What do the screens show for `Cc1nc(N2CCN(C)CC2)c2sc(=S)n(-c3ccccc3)c2n1`?
Ba/F3 V617F tox: 5; BaF3 tox: 5; APP transl inh: -11; IEC-6 cytotox: -1; KLF5 inhibitor: -23

Results for CC(C)(C)C(=O)/C(=C/c1ccncc1)n1cncn1 ?
Ba/F3 V617F tox: 91*; BaF3 tox: 75*; APP transl inh: 58*; IEC-6 cytotox: 22; KLF5 inhibitor: 14

How did CCOc1ccccc1C1C2=C(COC2=O)Nc2cc3c(cc21)OCO3 (centres undefined) do in these assays?
Ba/F3 V617F tox: 83*; BaF3 tox: 74*; APP transl inh: 96*; IEC-6 cytotox: 91*; KLF5 inhibitor: 63*

Screening results: PubChem BioAssay, several laboratories
